Sampled rows, rich in hits. Any-hit rate of the full collection: about 6.6%.
GRIN3A LBD mod: NR3A (human) ligand-binding domain modulation. NR3A LBD differential scanning fluorimetry, Tm shift; 0% = protein alone, 100% = glycine-bound protein. Tm shift relative to glycine control, % at 25 µM. hit rate 2.5% among 340,000;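 active means melting temperature shift of at least 10% of the positive control shift, at one fixed dose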
MPTP inh: permeability transition pore inhibition | inhibition, % at 10 µM | hit rate 1.4% among 360,000 | isolated mouse mitochondria, Ca2+ swelling absorbance, 30 min;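 active means inhibition of 50% or more, scaled per plate between neutral and stimulator controls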;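 further: 0% = DMSO wells given calcium and 100% = 1 mM EGTA wells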
CSC inhib: cancer stem cell inhibition | cancer stem cell-like cells viability, luminescence | inhibition, % at 7.5 µM | hit rate 1.1% among 300,000 | AID 2717; in the data active means inhibition above about 75%; tested in HMLE shEcad cells
Beta cell apopt: beta cell apoptosis inhibition; hit rate 0.8% among 300,000; INS-1E cytokine-induced death, ATP luminescence, 48 h; percent of positive-control rescue, neutral wells zero; protection from apoptosis, % (test concentration not listed);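 active means Every replicate reaches about 75%, or at least half do and their mean reaches it too, limit read from the data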;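 further: 0% = cytokine-treated negative control wells and 100% = positive control rescue; higher means more ATP so stronger rescue from cytokine killing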
Mdm2 MdmX PPI: human Mdm2/MdmX binding inhibition. SaOS-2 split-luciferase Mdm2/MdmX complementation, luminescence. O15151+Q00987. hit rate 3% among 330,000. inhibition, % at 8 µM;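 active means inhibition of at least 50% at 8 µM in the primary screen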
Target sequence (O15151 whole entry, looked up): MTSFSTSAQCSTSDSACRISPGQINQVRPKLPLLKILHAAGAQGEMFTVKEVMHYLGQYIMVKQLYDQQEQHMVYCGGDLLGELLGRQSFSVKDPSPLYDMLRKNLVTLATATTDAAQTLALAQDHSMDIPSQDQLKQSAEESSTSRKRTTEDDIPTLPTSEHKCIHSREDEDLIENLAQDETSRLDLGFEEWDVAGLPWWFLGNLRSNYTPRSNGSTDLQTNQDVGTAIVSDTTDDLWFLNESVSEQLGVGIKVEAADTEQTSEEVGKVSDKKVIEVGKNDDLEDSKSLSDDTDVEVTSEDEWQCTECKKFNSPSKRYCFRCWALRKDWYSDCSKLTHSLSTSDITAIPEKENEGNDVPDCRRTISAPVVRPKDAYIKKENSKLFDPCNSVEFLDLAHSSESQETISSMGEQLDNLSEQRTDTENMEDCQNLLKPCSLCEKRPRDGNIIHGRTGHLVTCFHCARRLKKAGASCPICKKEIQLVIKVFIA
Target sequence (Q00987 whole entry, looked up): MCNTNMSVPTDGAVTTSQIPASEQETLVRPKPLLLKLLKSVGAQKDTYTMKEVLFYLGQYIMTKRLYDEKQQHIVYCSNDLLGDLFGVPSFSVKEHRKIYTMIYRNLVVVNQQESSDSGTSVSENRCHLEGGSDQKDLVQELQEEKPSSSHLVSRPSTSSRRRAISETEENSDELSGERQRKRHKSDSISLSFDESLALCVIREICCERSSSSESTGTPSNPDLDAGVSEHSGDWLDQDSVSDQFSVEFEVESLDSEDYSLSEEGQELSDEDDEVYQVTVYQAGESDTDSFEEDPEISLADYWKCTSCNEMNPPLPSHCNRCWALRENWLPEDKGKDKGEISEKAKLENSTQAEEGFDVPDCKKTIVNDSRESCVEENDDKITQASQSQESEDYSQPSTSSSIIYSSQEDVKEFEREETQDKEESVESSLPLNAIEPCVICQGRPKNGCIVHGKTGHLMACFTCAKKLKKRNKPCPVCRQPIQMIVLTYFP
Gli-Sufu block: antagonists of Gli-Sufu signaling | Sufu-KO-LIGHT fibroblasts, Gli luciferase reporter luminescence | inhibition, % at 5 µM | hit rate 0.74% among 340,000 | AID 588413;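 active means inhibition above about 55%, limit read from the data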;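 further: 0% = DMSO-treated cells and 100% = wells with medium but no cells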
An asterisk follows results filed as active.

For C/C(=N/NS(=O)(=O)c1ccc(C)c(C)c1)c1c[nH]c2ccccc12 the results were GRIN3A LBD mod 38.4*, MPTP inh 2.4, CSC inhib -0.7, Beta cell apopt -1.0, Mdm2 MdmX PPI 24.8 and Gli-Sufu block -4.5.
Screening CCC(=O)N(c1nnc(SCC(=O)Nc2sccc2C(N)=O)s1)C1CC1 returned MPTP inh 0.1.
For O=C(O)c1ccc(S(=O)(=O)NN=Cc2c[nH]c3ccccc23)cc1 the results were MPTP inh 1.5.
`CC(=O)NC1C(OCc2ccccc2)OC2COC(C)(C)OC2C1O` (stereo unspecified) gave GRIN3A LBD mod 0.9, MPTP inh -0.4, CSC inhib -27.4, Beta cell apopt -3.3, Mdm2 MdmX PPI 27.3 and Gli-Sufu block 2.8.
Screening C(=N\Nc1ncnc2sc3c(c12)CCC3)/c1ccncc1 returned GRIN3A LBD mod -1.8, MPTP inh -0.3, CSC inhib 1.9, Beta cell apopt -1.1, Mdm2 MdmX PPI 48.4 and Gli-Sufu block 31.7.
COc1ccc(NC(=O)/C=C/c2cccc(Br)c2)cn1 was read as GRIN3A LBD mod 32.6*, MPTP inh -1.7, CSC inhib 16.7, Beta cell apopt 5.5, Mdm2 MdmX PPI -5.9 and Gli-Sufu block -78.0.
`O=C(CC(C(=O)c1ccccc1)c1ccccc1)c1ccccc1` (stereo unspecified) gave GRIN3A LBD mod 2.0, MPTP inh 0.9 and Gli-Sufu block 1.6.
`O=C(OCc1nnc(-c2ccccc2)o1)C1CC(=O)N(CCc2ccccc2)C1` (stereo unspecified) gave GRIN3A LBD mod -0.1, MPTP inh 0.8, CSC inhib -15.3, Beta cell apopt 2.2, Mdm2 MdmX PPI 3.8 and Gli-Sufu block 1.7.
`O=C1c2ccccc2NC(c2cccc(F)c2)N1Cc1ccccc1` (stereo unspecified) gave GRIN3A LBD mod 0.1, MPTP inh 0.1, CSC inhib 3.0, Beta cell apopt -4.4, Mdm2 MdmX PPI 19.5 and Gli-Sufu block -3.9.
For Nc1nonc1N/N=C\c1ccccc1 the results were GRIN3A LBD mod 17.5*, MPTP inh 6.0, CSC inhib -8.3, Beta cell apopt -3.0, Mdm2 MdmX PPI -16.7 and Gli-Sufu block -0.8.
COc1ccc(NC(=O)Nc2ccccc2SC)cc1 was read as GRIN3A LBD mod -1.4, MPTP inh 2.0, CSC inhib 17.9, Beta cell apopt 11.8, Mdm2 MdmX PPI -34.6 and Gli-Sufu block -42.0.
CC(C)c1ccc(-c2cc(C(=O)N3CCOCC3)c3cc(Br)ccc3n2)cc1 was read as GRIN3A LBD mod 18.6*, MPTP inh 0.7, CSC inhib 36.6, Beta cell apopt 7.4, Mdm2 MdmX PPI 13.4 and Gli-Sufu block 6.1.
`Cc1cc(C)cc(NS(=O)(=O)c2ccc3[nH]cc(C(=O)NCc4ccco4)c(=O)c3c2)c1` gave GRIN3A LBD mod 8.8, MPTP inh 0.5, CSC inhib 99.1*, Beta cell apopt 25.2, Mdm2 MdmX PPI 33.1 and Gli-Sufu block 14.2.
O=C(Nc1cc(-c2ccccc2)[nH]n1)c1ccccc1F was read as GRIN3A LBD mod 24.3*, MPTP inh 0.6, CSC inhib 22.5, Beta cell apopt 4.8, Mdm2 MdmX PPI -78.9 and Gli-Sufu block -66.2.
For COc1cc(C(=O)NNC(=S)NC(=O)/C=C/c2ccccc2)cc(OC)c1OC the results were GRIN3A LBD mod -7.1, MPTP inh -3.3, Mdm2 MdmX PPI 14.3 and Gli-Sufu block -0.6.
COC(=O)c1cc(C(=O)c2ccccc2)n2c(=O)/c(=C\N(C)C)sc12 was read as GRIN3A LBD mod -0.7, CSC inhib 0.7, Beta cell apopt 12.7, Mdm2 MdmX PPI 16.6 and Gli-Sufu block -1.6.
`CCN(CC)CCNc1cccc2sc3ccccc3c(=O)c12` gave MPTP inh 0.8.
For COc1ccccc1CNC(=O)C1CCN(S(=O)(=O)c2ccc(N3CCCC3=O)cc2)CC1 the results were GRIN3A LBD mod 1.4, MPTP inh -1.7, CSC inhib -16.4, Beta cell apopt -16.1, Mdm2 MdmX PPI 23.8 and Gli-Sufu block 1.1.
`CCC(=O)N1CCN(CCN=CC2=C(O)CC(C)(C)CC2=O)CC1` gave GRIN3A LBD mod 12.7*, MPTP inh -0.8, CSC inhib -3.3, Beta cell apopt -6.3, Mdm2 MdmX PPI -0.5 and Gli-Sufu block -1.2.
CC(=O)c1ccc(NC(=O)CC(C)S(=O)(=O)c2ccc3c(c2)CCN3C(C)=O)cc1 (stereo unspecified) was read as GRIN3A LBD mod -1.1, MPTP inh -1.6, CSC inhib -8.3, Beta cell apopt -4.1, Mdm2 MdmX PPI -8.9 and Gli-Sufu block -9.2.
For O=c1[nH]c2ccc(S(=O)(=O)N3CCN(Cc4ccccc4)CC3)cc2[nH]c1=O the results were GRIN3A LBD mod 11.1*, MPTP inh -0.2, Beta cell apopt -5.6, Mdm2 MdmX PPI 6.7 and Gli-Sufu block 2.1.
COc1ccc(/C=C/C(=O)Nc2cccc(F)c2)cc1S(=O)(=O)N1CCOCC1 was read as GRIN3A LBD mod 10.1*, MPTP inh 2.7, CSC inhib 3.3, Beta cell apopt 1.2, Mdm2 MdmX PPI 21.2 and Gli-Sufu block 8.5.
Screening Cc1nnc(SCC(=O)Nc2sc3c(c2C(=O)c2ccccc2)CCCC3)s1 returned GRIN3A LBD mod 10.4*, MPTP inh 0.1, CSC inhib -14.8, Beta cell apopt 2.5, Mdm2 MdmX PPI 26.0 and Gli-Sufu block 1.1.
`COc1ccc(/C=N/Nc2ccc(C(=O)O)cc2)c(OC)c1OC` gave GRIN3A LBD mod 0.9, MPTP inh 1.5, CSC inhib 5.7, Beta cell apopt 3.3, Mdm2 MdmX PPI 7.0 and Gli-Sufu block -15.2.
`COCc1c(C#N)c(NCCc2ccccc2)nc(C)c1[N+](=O)[O-]` gave GRIN3A LBD mod 7.2, MPTP inh 14.0, CSC inhib 22.8, Beta cell apopt 6.9, Mdm2 MdmX PPI 10.4 and Gli-Sufu block 16.7.
Screening O=C(NC(c1ccc(Cl)cc1)c1ccsc1)C1CCN(Cc2cccc(Cl)c2)CC1 (stereo unspecified) returned MPTP inh 2.3.
For COCCn1c(SCC(=O)Nc2cccc(OC)c2)nnc1-c1ccccc1 the results were GRIN3A LBD mod 10.5*, MPTP inh 0.0, CSC inhib -4.4, Mdm2 MdmX PPI -1.6 and Gli-Sufu block -4.0.
`COc1ccc(OC)c(NC(=O)COC(=O)CC2CCCCC2)c1` gave GRIN3A LBD mod -1.1, MPTP inh -2.7, Beta cell apopt 3.4, Mdm2 MdmX PPI -14.5 and Gli-Sufu block 6.4.
`CCOC(=O)c1cnn(CCOC(=O)c2ccc(OC)cc2)c1NC(=O)c1ccc(OC)cc1` gave GRIN3A LBD mod 16.4*, MPTP inh 1.2, CSC inhib 1.6, Beta cell apopt 0.5, Mdm2 MdmX PPI 5.1 and Gli-Sufu block 0.7.
O=C(/C=C/c1cccc(F)c1)Nc1ccc(S(=O)(=O)Nc2ncccn2)cc1 was read as GRIN3A LBD mod -7.3, MPTP inh 1.1, CSC inhib -7.8, Beta cell apopt -6.3, Mdm2 MdmX PPI 5.0 and Gli-Sufu block -5.8.
Screening O=C(Cn1ccc(C(F)(F)F)n1)NNC(=O)c1ccco1 returned GRIN3A LBD mod 292.5*, MPTP inh 0.3, CSC inhib -13.9, Beta cell apopt 0.1, Mdm2 MdmX PPI 17.9 and Gli-Sufu block -3.9.
Screening COc1ccc(NC(=O)/C=C/c2cccc(C(F)(F)F)c2)cn1 returned GRIN3A LBD mod 11.4*, MPTP inh 1.7, CSC inhib 9.4, Beta cell apopt -1.9, Mdm2 MdmX PPI -19.1 and Gli-Sufu block -24.8.

Compound activity as filed in PubChem.
